Source: PubChem
AmpC no deterg: inhibitors of E. coli AmpC beta-lactamase without detergent. P00811. AmpC nitrocefin hydrolysis, absorbance 480 nm, 0.0001% Triton. Potency, µM (top dose mostly 57.1 µM), for inactives: top-dose activity change, negative = inhibition, actives largely listed as inhibitors. 330,000 tested, 0.52% active. AID 485341;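 also: potency is read from the fitted curve at half-maximal effect; plate controls were no compound for no effect and no enzyme for full effect; nearly all actives have a fitted effect of over 20% in size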
Target sequence (P00811 whole entry, looked up): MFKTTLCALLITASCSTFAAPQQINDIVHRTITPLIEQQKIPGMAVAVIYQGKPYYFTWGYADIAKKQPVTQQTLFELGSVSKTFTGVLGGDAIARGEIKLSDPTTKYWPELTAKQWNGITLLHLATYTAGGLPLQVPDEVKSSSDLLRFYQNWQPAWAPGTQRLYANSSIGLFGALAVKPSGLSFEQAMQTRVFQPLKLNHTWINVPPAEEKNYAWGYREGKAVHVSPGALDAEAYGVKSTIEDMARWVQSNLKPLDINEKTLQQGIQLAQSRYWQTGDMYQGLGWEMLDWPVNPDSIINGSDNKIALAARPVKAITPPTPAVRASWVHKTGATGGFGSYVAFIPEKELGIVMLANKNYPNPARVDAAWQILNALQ
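20 mM phosphate pH 7.0 + 0.01% (detergent screen) or 0.0001% Triton X-100; 5.3 nM AmpC reagent; cpd preinc 15 min RT; nitrocefin (800 uM stock) to start; A480 q20 s × 4 min; Activity was normalised to no-enzyme and no-compound control wells.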
HCMV antiviral: human cytomegalovirus inhibition; activity change, negative = inhibition, % at 57.5 µM; 410,000 tested, 4.5% active; HFF cells, HCMV-luciferase reporter, 72 h; active compounds read low; AID 1259415; in the data active = activity change below about -60%; inconclusive = no clear call, values can overlap the other calls; inactive = above about -39%
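Two-dose cell screen: HFF monolayers treated with compounds and infected with luciferase-expressing HCMV at 1 PFU/cell, 72 h at 37C, then lysed for luciferase measurement.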
FMDV inh: blocks foot and mouth disease virus; FMDV antiviral cell-based qHTS; Potency, µM (series often up to 57.9 µM), inactives show at the highest dose activity change, negative = inhibition, most hits filed as inhibitors; 410,000 tested, 1.2% active; AID 1159524; calls by dose curve; tested in HEK293T cells; also: read-out not given here; potency is read from the fitted curve at half-maximal effect; nearly all actives have a fitted effect of over 45% in size
HCV inhibitor: HCV inhibition. Huh7.5.1 HCVcc-Cre infection, luciferase reporter, 44 h. Potency, µM (top dose mostly 41.8 µM), without a hit: top-dose activity change, negative = inhibition, usual class: inhibitors. 340,000 tested, 3.4% active. AID 651820; also: potency is read from the fitted curve at half-maximal effect
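Seed cells (1,000/well) for 4 h; treat with compound and infect with HCVcc-Cre, moi about 0.5. Incubate 44 h, then detect luciferase activity.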
AmpC detergent: AmpC beta-lactamase inhibition with detergent present; 370,000 tested, 0.041% active; AmpC hydrolysis of nitrocefin, absorbance 480 nm, 0.01% Triton; Potency, µM (titrated, usually from 114 µM), for the others: at the top dose activity change, negative = inhibition, usual class: inhibitors;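 also: potency is read from the fitted curve at half-maximal effect; 0% = no-compound wells and -100% = no-enzyme wells; nearly all actives have a fitted effect of over 25% in size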
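AmpC (5.3 nM in the dispensed reagent) in 20 mM phosphate pH 7.0 with 0.01% (detergent screen) or 0.0001% Triton X-100 was preincubated with compounds for 15 min at room temperature. Nitrocefin was then added from an 800 uM solution, and hydrolysis was followed at 480 nm.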
The depositor's hits bear a star; ? = inconclusive; nt = no result shown; [ ] = dose if it differs, or a comment. Compounds with a hit are over-represented: about 7.3% of the library has one in this group of screens. Unless noted, calls follow the shape of the dose curve; as a rule, active = well fitted curve in the direction sought with a large enough effect; inconclusive = small, poorly fitted or top-dose-only effect, or another doubt; inactive = no such curve, though single readings can be large; an effect the other way counts as inactive or inconclusive. Unless noted, % is scaled to controls: 0 for no effect and ±100 for the full control effect.

SMILES	AmpC no deterg	HCMV antiviral	FMDV inh	HCV inhibitor	AmpC detergent
O=C(NCC1CCN(C(=O)c2ccc([N+](=O)[O-])cc2)CC1)c1ccc([N+](=O)[O-])cc1	45%	-7	-27%	-28%	3%
CC(O)CNc1nc2sc3c(c2c(=O)n1CCc1ccccc1)CCCCC3 (stereo not drawn)	33%	-28	13%	-4%	?
CCOC(=O)C1=C[C@@H](C(C)C)N(S(=O)(=O)c2ccc(C)cc2)[C@H]1c1ccc(C(C)C)cc1	nt	-36	-26%	nt	nt
Cc1ccc(OCC(=O)Nc2ccc3c(c2)OCCO3)cc1C	-30%	-63*	-21%	-5%	-4%
COc1ccc(/C=C2\SC(=S)N(CCCC(=O)N3CCN(C)CC3)C2=O)cc1	190%	-77*	5%	16%	?
COc1ccc(-c2ccc3c(c2)c(-c2cccs2)c(-c2cc(OC)cc(OC)c2)n3C)cc1	-21%	-5	-3%	-3%	-8%
CCOc1cc(CNC2CCCC2)c(Cl)cc1OCC(=O)Nc1ccccc1	4%	0	-23%	?	4%
Cc1ccc(NC(=O)CC2SC(=O)NC2=O)cc1 (stereo not drawn)	-18%	10	-11%	3%	8%
COc1ccc(N2C(=O)C3CCCN3C2=S)cc1 (stereo not drawn)	-26%	13	3%	-2%	-2%
COc1ccc(C2=Nc3ccccc3NC(=O)C2N(C(=O)c2ccnc3ccccc23)c2ccccc2)cc1 (stereo not drawn)	nt	-82*	-15%	nt	nt
CC(C)(C)c1ccc(Oc2ccc(NC(=O)c3ccco3)cn2)cc1	-5%	-103*	?	7.9µM*	7%
CCn1cc(C(=O)N[C@@H](CCSC)C(=O)NCCO)c(=O)c2cc3c(cc21)OCO3	19%	-35	-1%	14%	-2%
O=C(N/N=C\c1ccc([N+](=O)[O-])o1)c1cncc(Br)c1	0%	-83*	?	22µM*	1%
Cc1ccc(N(C)S(=O)(=O)c2cccc(C(=O)N(C)Cc3cnn(-c4ccccc4)c3)c2)cc1	91%	-67*	?	?	?
CCOC(=O)c1cc(-c2ccc(F)cc2)n(CC(=O)NCc2ccc(OC)cc2)c1C	nt	0	15%	nt	3%
Cc1ccc(Cl)cc1Nc1nc(-c2sc(NC(=O)c3cccc(Cl)c3)nc2C)cs1	-55%	nt	nt	nt	-4%
NC1=C(Br)C(=O)c2ncccc2C1=O	nt	-102*	4µM*	?	nt
O=C1NC[C@H](CCCCN2C[C@H](Cc3ccccc3)N(CCc3ccccc3)C(=O)C2=O)N(CC2CCCCC2)C1=O	nt	20	-6%	nt	nt
COc1ccc(C(=O)Nc2nc3ccccc3[nH]2)cc1	-30%	-33	-84%	-13%	?
COCCCNc1ccn2nc(-c3ccccc3)cc2n1	nt	57	-42%	nt	nt
CCOC(=O)c1cccc(NC(=O)c2cc(C)nn2-c2ccccc2)c1	12%	-26	-9%	11%	0%
Cc1ccc(S(=O)(=O)n2cccc2/C=C/[N+](=O)[O-])cc1	nt	-98*	16µM*	nt	nt
COc1ccc(OCC(O)CN2CCC(CN3C(=O)c4cccc5cccc(c45)C3=O)CC2)cc1 (stereo not drawn)	39%	27	-16%	?	-6%
NC(=O)c1cc([N+](=O)[O-])ccc1NCc1cccc(N)c1	-33%	45	0%	-13%	1%
Cc1cccc(C)c1OCC(=O)OC/C(O)=C(\C#N)c1nc2ccccc2[nH]1	-23%	?	-8%	25%	-13%
SMILES	AmpC no deterg	HCMV antiviral	FMDV inh	HCV inhibitor	AmpC detergent
CCCCCc1c(-c2ccc(Cl)cc2)ncn1CCc1ccccc1OC	nt	-75*	-1%	nt	nt
CC(C)N(Cc1ccccc1)C(=O)Cn1ncc2c3ccccc3n(Cc3ccccc3)c2c1=O	nt	-6	-24%	nt	19%
CCOC(=O)C1CCN(c2cc3c(cc2NC(=O)c2ccccc2F)n(C)c(=O)n3C)CC1	0%	0	-20%	11µM*	2%
CCOc1ccccc1N(CC)C(=O)c1cc2c(=O)n(CC)c3ccccc3c2s1	nt	-70*	?	nt	-3%
Cc1nc2ccccn2c1-c1ccnn1S(=O)(=O)c1ccc(F)cc1	124%	-94*	?	?	-6%
COc1ccc(C2NC(=O)NC(C)=C2C(=O)OC2CCC(C)CC2)cc1 (stereo not drawn)	21%	?	-17%	?	1%
O=C(c1ccc(Br)cc1)N(C1=NCCCCS1)c1ccccc1	-11%	-63*	?	8%	5%
CC(C)c1ccc(NC(=O)C2Cc3c(-c4cccc(F)c4)ccnc3O2)cc1 (stereo not drawn)	nt	-76*	-27%	nt	nt
COc1ccc(C=CC(O)CCN2CCC3CCC(C3)C2)cc1 (stereo not drawn)	nt	-66*	-8%	-10%	nt
C=CCNc1cccc2c1S(=O)(=O)N[C@@H](C)CO2	nt	-17	nt	nt	nt
CCc1ccc(C(=O)c2cn(CC(=O)Nc3cc(OC)cc(OC)c3)c3ccc(CC)cc3c2=O)cc1	nt	-16	-16%	nt	-10%
Nc1n[nH]c(-c2ccc(Br)cc2)c1Cl	-41%	-109*	-5%	-9%	-5%
O=C(Nc1ccc(Br)cc1)c1cccc(S(=O)(=O)N2CCc3ccccc32)c1	nt	-61*	?	nt	1%
Cc1ccc(N2CCN(C(=O)Cn3ncc4c([nH]c5ccc(C)cc54)c3=O)CC2)c(C)c1	nt	6	-19%	nt	21%
CC(=O)NC(=S)Nc1ccc(S(=O)(=O)N(C)Cc2ccccc2)cc1	-28%	-17	22µM*	-23%	-11%
O=C(Cc1ccc(F)cc1)Nc1cc(S(=O)(=O)N2CCOCC2)ccc1N1CCCCC1	nt	-36	-22%	nt	nt
CCN(Cc1ccccc1OC)CC1CCCN(CCc2cccc(OC)c2)C1 (stereo not drawn)	-12%	42	-16%	?	-18%
COc1ccc(CNc2cc(C)nc3ncnn23)c(OC)c1	-2%	-81*	?	?	5%
C/[N+]([O-])=C\c1cccc(OCCN2CCN(c3ncc(C(F)(F)F)cc3Cl)CC2)c1	189%	-74*	?	25µM*	-2%
CC(C)CCn1c(-c2nonc2N)nc2ccccc21	-26%	?	-1%	11µM*	-7%
O=C(COC(=O)C1CC(=O)N(c2ccccc2)C1)c1ccccc1 (stereo not drawn)	1.4µM*	-3	4%	1%	?
COc1ccccc1CNc1cc(CSc2ccc(Cl)cc2)nc(C)n1	31%	14	40µM*	?	-1%
Cc1cccc(NS(=O)(=O)c2ccc(C)c(C(=O)NCCCN3CCOCC3)c2)c1	-11%	-13	15%	22%	0%
Cn1nnnc1SCCNCc1ccc(OCc2ccccc2Cl)cc1	nt	-105*	0%	nt	-5%
Cc1c(C(=O)N2CCCC(C)C2)sc2ncnc(NCCN3CCCCC3)c12 (stereo not drawn)	nt	nt	1%	nt	nt
Nc1cc(-c2ccc(OC(F)(F)F)cc2)nn1-c1ccc(Cl)c(Cl)c1	-46%	-66*	-7%	-1%	12%
Cc1ccc2ccc(C(Nc3ccccc3)c3ccc(F)cc3)c(O)c2n1 (stereo not drawn)	nt	-61*	29%	nt	nt
O=C1COc2ccc(S(=O)(=O)N3CCN(c4cccc(C(F)(F)F)c4)CC3)cc2N1	-9%	0	-6%	?	-1%
